Assay outcomes from PubChem BioAssay.
CHX counter = Cycloheximide Counterscreen for Small Molecule Inhibitors of Shiga Toxin; cell reporter, cycloheximide protein synthesis inhibition counterscreen; max response, %; actives 12% (n = 300,000); AID 2314, 2010; in the data active = max response mostly above about 13%, no sharp cut-off; inactive = mostly below about 14%; note: read at 38.3 µM for the half of the compounds with a filed dose; 0% is about no effect
Lassa entry inh = qHTS for Inhibitors of binding or entry into cells for Lassa Virus. Lassa virus pseudotype entry inhibition, cell reporter. Potency, µM (titrated, usually from 37.9 µM), without a hit: at the highest dose activity change, negative = inhibition, most hits filed as inhibitors. actives 1.2% (n = 300,000). AID 540256, 2011; calls by dose curve; tested in HEK293 cells; note: potency is the fitted concentration of half-maximal effect; % is set by controls: 0 for no effect and ±100 for the full control effect; nearly all actives have a fitted effect of over 50% in size
Marburg entry inh = qHTS for inhibitors of binding or entry into cells for Marburg Virus; Marburg virus pseudotyped entry inhibition, cell reporter; Potency, µM (doses to about 37.8 µM), for inactives: at the highest dose activity change, negative = inhibition, usual class: inhibitors; actives 1.8% (n = 300,000); calls by dose curve; tested in HEK293 cells; note: potency is the fitted concentration of half-maximal effect; % is set by controls: 0 for no effect and ±100 for the full control effect
Shiga toxin inh = A qHTS for Small Molecule Inhibitors of Shiga Toxin; Vero cells, Shiga toxin protein synthesis inhibition reporter; inhibition, % at 38.7 µM; actives 9.2% (n = 290,000); AID 2315, 2010; in the data active = inhibition mostly above about 28%, no sharp cut-off; inactive = mostly below about 43%; note: 0% is about no effect
Starred values were filed as active, the others as inactive; ? = inconclusive; / = not tested or not shown; + = active, no number; ! = a repeat was not active; [ ] = remark or other dose. Sampled rows, rich in hits. Any-hit rate of the full collection: about 12%.

SMILES	CHX counter	Lassa entry inh	Marburg entry inh	Shiga toxin inh
COCCNC(=S)N1CCOCC1	-2	13%	4%	5
Cc1ccsc1C(=O)OCC(=O)N1CCN(C(=O)c2ccco2)CC1	33	11%	2%[46.1 µM]	26*
COc1ccc(NC(=O)c2oc3ccccc3c2NC(=O)Cc2cccs2)cc1	/	5%[46.1 µM]	3%[46.1 µM]	/
N#Cc1nc(COc2ccc(Cl)cc2Cl)oc1N1CCOCC1	29*	8%	-7%	35*
O=C(NCCN1CCOCC1)c1ccc(-c2ccccc2)cc1	25*	48%[14.3 µM]	?	38
CC(/C=C/c1ccc2c(c1)OCO2)=N/NC(=O)c1ccncc1	0	/	/	12
C/C(=N\NC(=O)c1c(Br)c(C)nn1C)c1cccc(NC(=O)c2ccccc2F)c1	21*	-4%	-2%	66*
COc1ccc2oc(C(=O)NC(C)(C)C)c(C)c2c1	49*	0%[46.1 µM]	10%[46.1 µM]	96*
Cc1ccc(NC(=O)c2ccc3c(c2)OCCO3)cc1C	15	?	?	21
COc1ccc(COc2cc(-c3cccc(OC)c3)nc3ccc(N)cc23)cc1	37*!	?	?	61*!
O=C(NC(=S)N(CCc1ccccc1)CCc1ccccc1)c1ccco1	-1	8.9µM*	?	5
CC(C)NC(=O)c1cc(-c2ccco2)on1	32*	?	?	106*
CC(=O)c1ccc(NC(=O)C[n+]2cccc(C)c2)cc1	1	/	/	-5
Fc1ccc(CN2CCN(c3ncccn3)CC2)cc1	-2	9%	-16%	-13
O=C(NCc1ccccn1)c1ccc(-c2ccccc2)cc1	36*	4%	-9%[46.1 µM]	64*
CC1(C)Cc2c(sc(NC(=O)C(=O)N3CCCCC3)c2C(=O)O)CO1	-5	/	/	-5
Cc1ccccc1CN(c1ccc(C(=O)N2CCCC2)cc1)S(C)(=O)=O	-1	12%	2%	-3
CC(=O)Nc1ccc(OC(=O)Oc2ccc(NC(C)=O)cc2)cc1	6	/	/	-2
O=C(COC(=O)CC1CC2CCC1C2)NCc1ccccc1 (stereo unspecified)	/	-5%	-11%	/
Cc1c(C(=O)Nc2cccc([N+](=O)[O-])c2)csc1-c1ccccc1	46*	?	?	83*
c1coc(C2Nc3ccccc3-c3nc4ccccc4n32)c1 (stereo unspecified)	31*	?	?	63*
NC(=O)C1=NOC(CNc2ncc(C(F)(F)F)cc2Cl)C1 (stereo unspecified)	36*	?	?	87*
CCC(CC)C(=O)N1CCc2cc(OC)c(OC)cc2C1COc1ccccc1OC (stereo unspecified)	/	-5%[46.1 µM]	/	/
CCCn1nnc(NC(=O)c2ccc(Cl)cc2Cl)n1	45*	0%	-20%	113*
C/C(=N\Nc1nncc2ccccc12)c1ccc(O)cc1	28*	?	?	54*
SMILES	CHX counter	Lassa entry inh	Marburg entry inh	Shiga toxin inh
CN1CCN(Cc2nc3c(c(=O)n(C)c(=O)n3C)n2Cc2ccccc2Cl)CC1	/	/	-5%	/
Cc1ccc(NNC(=O)c2cc(C(C)(C)C)nn2Cc2ccccc2)cc1	9	?	-7%	22
O=S(=O)(Nc1ccc2c(c1)OCCO2)c1ccc(F)c(F)c1	-5	-4%	6%[46.1 µM]	-2
CSc1ccc(/C=N/NC(=O)c2cccc(O)c2)cc1	27*	?	?	76
Cc1ccc(CSc2n[nH]c(N)n2)cc1	22*	-6%[46.1 µM]	13%[46.1 µM]	-5
O=C(NN=Cc1ccccc1)NN=Cc1ccccc1	/	-9%[46.1 µM]	?	/
CCOc1ccc(/C(O)=C2/C(=O)C(=O)N(CCCN3CCOCC3)C2c2ccc(C)cc2)cc1C (stereo unspecified)	-2	/	/	-9
COC(=O)Cc1csc(Nc2ccc(F)c(Cl)c2)n1	21*	9%	11%	30
CC(/C=C/c1ccc(OCc2ccccc2)cc1)=N\O	60*	-1%	?	77*
CC(=O)c1ccc(N2CCN(C(=O)Nc3ccc(F)cc3)CC2)cc1	21*	/	/	42
COCc1cc(=O)n2[nH]cc(-c3ccccc3)c2n1	19*	15%	-1%	/
Clc1cccc(OCCOCCN2CCNCC2)c1Cl	/	3%	13µM*	/
O=C(Nc1ccc(S(=O)(=O)N2CCOCC2)cc1)c1cc(-c2ccccc2O)n[nH]1	-1	/	/	14
COc1cccc(NC(=O)C(=O)N/N=C/c2ccc3c(c2)OCO3)c1	26*	15%	21%	56
CCOC(=O)c1ccc(N2C(=O)c3n[nH]c(-c4ccco4)c3C2c2ccc([N+](=O)[O-])cc2)cc1 (stereo unspecified)	-1	23µM*	?	-13
O=C(Nc1ccccc1)N1CCN(c2ccc(F)cc2)CC1	24	4%	3%[46.1 µM]	21
Cc1cc(C)n2nc(SCC(=O)Nc3ccc(F)cc3[N+](=O)[O-])nc2n1	/	-7%	-20%	/
COC(=O)[C@H](CC(C)C)NC(=O)Nc1ccc(F)cc1	-3	?	23%[46.1 µM]	-10
S=C(Nc1ccc2nccnc2c1)N1CCCC1	28*	0%	28%[46.1 µM]	53
COc1ccc2nc(SCC(=O)Nc3nccs3)[nH]c2c1	20*	/	/	43*
CCCN1CCc2c(sc(NC(=S)NC(=O)c3ccccc3)c2C#N)C1	38*	/	/	43*
Cc1ccc(C(=O)Nc2cccc(N3C(=O)C4CCC(C)CC4C3=O)c2)cc1 (stereo unspecified)	9	-22%	19%	-8
CCOc1ccc(C(=O)COC(=O)c2cccc(-n3cnnn3)c2)cc1	56*	-5%	17%	51*
CCCCCC(=O)Nc1ccc(Cl)cn1	39*	3%	5%	61*
CCOC(=O)c1cnc(SCC(=O)c2ccc(C)cc2)nc1N	-3	-2%	8%	-2
SMILES	CHX counter	Lassa entry inh	Marburg entry inh	Shiga toxin inh
COc1ccc(Cl)cc1N(CC(=O)NCC(C)C)S(=O)(=O)c1ccc(C)c([N+](=O)[O-])c1	1	8%	1%	-14
CCN1C(=O)CSC1=Nc1ccc(C(=O)O)cc1	8	-15%[46.1 µM]	7%[46.1 µM]	/
Cc1cc(C(=O)NCc2csc(-c3ccccc3)n2)no1	51*	22%[46.1 µM]	25%[46.1 µM]	95*
COc1ccc(OCCn2cnc3ccccc32)cc1	9.5*	?	?	33*
Cn1c(=O)c2c(c3ccccc31)OC(=O)CC2c1ccccc1 (stereo unspecified)	/	5%[46.1 µM]	/	/
O=C(COc1ccc(Br)cc1)NCc1cn2ccccc2n1	-4	-1%	-2%[46.1 µM]	-5
